Measured values published in PubChem BioAssay (Tox21).
Records with an inconclusive call do not appear. Where a call stands in place of a potency, no number is given. A number with no mark means an inactive call. Activity calls are given as the source filed them. Calls come from the whole dose curve.

Target: Beta-2 adrenergic receptor (Homo sapiens) (UniProt P07550)
Experiment: Adrenergic beta2 receptor (ADRB2) small molecule agonists, cell-based qHTS assay (AID 1963593);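 for activation: CHO cells stably overexpressing human ADRB2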
Outline: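 CHO cells stably over-expressing ADRB2 were plated overnight at 37C, then dosed with compounds plus a stimulation mix containing 100uM IBMX and 25uM Ro-20-1724 for 0.5hr at room temperature. cAMP was measured by HTRF competition, 1hr.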
Potency is the fitted concentration of half-maximal effect.

Sequence of Beta-2 adrenergic receptor (Homo sapiens) (P07550 whole entry, looked up): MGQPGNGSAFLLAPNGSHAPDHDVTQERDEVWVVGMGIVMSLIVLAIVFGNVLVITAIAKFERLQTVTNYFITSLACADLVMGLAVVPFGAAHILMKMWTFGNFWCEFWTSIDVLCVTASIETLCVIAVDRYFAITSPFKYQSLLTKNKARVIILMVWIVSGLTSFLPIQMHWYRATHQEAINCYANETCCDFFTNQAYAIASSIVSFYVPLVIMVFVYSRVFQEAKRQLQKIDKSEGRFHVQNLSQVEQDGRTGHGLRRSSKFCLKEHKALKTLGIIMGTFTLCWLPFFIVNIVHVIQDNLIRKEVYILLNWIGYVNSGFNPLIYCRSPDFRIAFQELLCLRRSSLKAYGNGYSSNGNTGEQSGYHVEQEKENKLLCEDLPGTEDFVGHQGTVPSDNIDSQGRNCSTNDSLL

| Compound | Potency | activation |
| --- | --- | --- |
| CCCCOC(=O)C(=O)OCCCC | inactive | – |
| CCCCCCOC(=O)c1ccccc1O | inactive | – |
| OC[C@H]1O[C@H](O[C@H]2O[C@H](CO)[C@@H](O)[C@H](O)[C@H]2O)[C@H](O)[C@@H](O)[C@@H]1O | inactive | – |
| CC(=O)c1ccc(O)c(C(N)=O)c1 | inactive | – |
| CC1(C)C(O)C(C)(C)C1O (configuration not stated) | inactive | – |
| CC(=O)N[C@H]1[C@H]([C@H](O)[C@H](O)CO)OC(C(=O)O)=C[C@@H]1N=C(N)N | inactive | – |
| OCC1CC2CC1C1CCC(CO)C21 (configuration not stated) | inactive | – |
| O=c1[nH][nH]c(=O)c2cc([N+](=O)[O-])ccc12 | inactive | – |
| CC(=O)N1C[C@H](O)C[C@H]1C(=O)O | inactive | – |
| C=CC(O)CCCCC (configuration not stated) | inactive | – |
| CC1=CCC(C(C)(C)O)CC1 (configuration not stated) | inactive | – |
| CCCCC(CC)CCC(CC(C)C)OS(=O)(=O)O (configuration not stated) | inactive | – |
| NS(=O)(=O)c1cc2c(cc1C(F)(F)F)NC(Cc1ccccc1)NS2(=O)=O (configuration not stated) | 1500 nM (active) | – |
| O=C(O)c1ccc(OCCCOc2ccc(C(=O)O)cc2)cc1 | inactive | – |
| Oc1ccc2c(c1)OC[C@@H](N1CCC(O)(c3ccc(F)cc3)CC1)[C@H]2O | inactive | – |
| CC(=O)O[C@@H]1C[C@@H]2CC[C@@]1(C)C2(C)C | inactive | – |
| CCCCC1CCC(O)CC1 (configuration not stated) | inactive | – |
| O=C(O)c1cc(=O)c2ccccc2o1 | inactive | – |
| CCCCCCS | inactive | – |
| C[Si](C)O[Si](C)C | inactive | – |
| C=C(C)C(=O)OCCOP(=O)(O)O | inactive | – |
| CC(C)=CCCC(C)O (configuration not stated) | inactive | – |
| C=C(C)C(=O)OCCCCCCOC(=O)C(=C)C | inactive | – |
| CN(C)C(=O)Oc1ccc[n+](C)c1 | inactive | – |

| Compound | Potency | activation |
| --- | --- | --- |
| Cc1ccc2ccccc2c1[N+](=O)[O-] | inactive | – |
| CCCCCCc1ccc(-c2ccc(C#N)cc2)cc1 | inactive | – |
| COC(=O)c1ccc2cc(C(=O)OC)ccc2c1 | – | 21.2% [at 19 µM] |
| O=C1OC(=O)c2ccc3c4c(ccc1c24)C(=O)OC3=O | inactive | – |
| NC(=S)N/N=C/c1cccnc1 | inactive | – |
| O=S(=O)(O)c1cccc(S(=O)(=O)O)c1 | inactive | – |
| CCOCCOC(=O)/C=C/c1ccc(OC)cc1 | inactive | – |
| COC(=O)CC(C(C)=O)C(=O)OC (configuration not stated) | inactive | – |
| NCc1ccc(S(N)(=O)=O)cc1 | inactive | – |
| C1CN(CCOCCN2CCOCC2)CCO1 | inactive | – |
| CCOC(C)(C)C | inactive | – |
| O=c1cc(CO)occ1O | inactive | – |
| OC1(c2ccc(Cl)cc2)CCNCC1 | inactive | – |
| CC(=O)N[C@@H](Cc1ccc(O)cc1)C(=O)O | inactive | – |
| CCCCC/C=C/C=C/C=O | inactive | – |
| NC(=O)NS(=O)(=O)c1ccc(Cl)cc1 | inactive | – |
| CC(C)(c1ccccc1)c1ccc(Nc2ccc(C(C)(C)c3ccccc3)cc2)cc1 | inactive | – |
| CC(C)CCCCCOC(=O)CCS | inactive | – |
| CC(C)CCCO | inactive | – |
| CO[Si](C)(C)OC | inactive | – |
| CC(C)N=C(N)/N=C(\N)Nc1ccc(Cl)cc1 | inactive | – |
| CCC(C)c1ccccc1 (configuration not stated) | inactive | – |
| COc1cc(C(=S)N2CCOCC2)ccc1O | inactive | – |
| CC(C)C1CCC(O)CC1 (configuration not stated) | inactive | – |

| Compound | Potency | activation |
| --- | --- | --- |
| C=C(C)[C@H]1CC=C(C)CC1 | inactive | – |
| CC(C)(C)c1ccc(C=O)cc1 | inactive | – |
| C[N+](C)(CCOc1ccccc1)Cc1cccs1 | inactive | – |
| CC(C)C(=O)OC(=O)C(C)C | inactive | – |
| CCCCCC(CC)OC(=O)CCCOc1ccc(Cl)cc1Cl (configuration not stated) | inactive | – |
| CC(CO)Oc1ccccc1 (configuration not stated) | inactive | – |
| CC(C)=O | inactive | – |
| O=C(O)c1cc(C(=O)O)cc([N+](=O)[O-])c1 | inactive | – |
| CCc1cccc(CC)c1NC(=O)C(=O)O | inactive | – |
| CC(=O)OCCCc1ccccc1 | inactive | – |
| O=S(=O)(O)CC(O)CCl (configuration not stated) | inactive | – |
| CN(C)Cc1ccccc1O | inactive | – |
| Cc1ccccc1OCC(O)CO (configuration not stated) | inactive | – |
| C=CC(=O)CCCCC | inactive | – |
| OCC(O)CN1CCN(c2ccccc2)CC1 (configuration not stated) | inactive | – |
| Nc1nc(=O)n([C@@H]2O[C@H](CO)[C@@H](O)[C@@H]2F)cc1I | inactive | – |
| ON=C1CCCCC1 | inactive | – |
| CC(=O)NCc1c(I)c(NC(C)=O)c(I)c(C(=O)O)c1I | inactive | – |
| Oc1ccc(Cl)cc1Sc1cc(Cl)ccc1O | inactive | – |
| Oc1ccc(/C=C/c2cc(O)cc(O)c2)cc1 | inactive | – |
| CCC(C)(C)C1CCC(=O)CC1 | inactive | – |
| C[C@@H](O)[C@H]1C(=O)N2C(C(=O)O)=C(SCCN=CN)C[C@H]12 | inactive | – |
| CCCCCCCCC(=O)OCC | inactive | – |
| CC(C)c1cc2c(cc1S(=O)(=O)O)[C@@]1(C)CCC[C@@](C)(C(=O)O)[C@@H]1CC2 | inactive | – |
